# Results taken from PubChem BioAssay AID1445 (SRMLSC, 2008).
# Among all 220,000 compounds or so, about 910 (0.41%) were called active.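 The calls were made as follows: active = primary inhibition above the hit cutoff, then over 50% inhibition at one or more dose response concentrations (cut at about 23% in these data, passing the limit was not always enough); inconclusive = conflicting primary data, or primary hits not chosen for dose response; inactive = low primary inhibition, or under 50% at every dose.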 The sample as a whole holds a higher share of actives than the screen did. Potency and affinity values are given separately.
# Target: Aminopeptidase N (Plasmodium falciparum (isolate 3D7)) (UniProt O96935)
# Test: P. falciparum M1AAP inhibitors, biochemical, fluorogenic H-Leu-NHMec substrate, 1536-well (AID 1445);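 also: plate controls were DMSO full reaction for no effect and no enzyme background for full effect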
# Conditions: recombinant M1AAP, H-Leu-NHMec fluorogenic kinetic assay; at 30 µM, active compounds read high unless noted
# Sequence of Aminopeptidase N (Plasmodium falciparum (isolate 3D7)) (O96935 whole entry, looked up): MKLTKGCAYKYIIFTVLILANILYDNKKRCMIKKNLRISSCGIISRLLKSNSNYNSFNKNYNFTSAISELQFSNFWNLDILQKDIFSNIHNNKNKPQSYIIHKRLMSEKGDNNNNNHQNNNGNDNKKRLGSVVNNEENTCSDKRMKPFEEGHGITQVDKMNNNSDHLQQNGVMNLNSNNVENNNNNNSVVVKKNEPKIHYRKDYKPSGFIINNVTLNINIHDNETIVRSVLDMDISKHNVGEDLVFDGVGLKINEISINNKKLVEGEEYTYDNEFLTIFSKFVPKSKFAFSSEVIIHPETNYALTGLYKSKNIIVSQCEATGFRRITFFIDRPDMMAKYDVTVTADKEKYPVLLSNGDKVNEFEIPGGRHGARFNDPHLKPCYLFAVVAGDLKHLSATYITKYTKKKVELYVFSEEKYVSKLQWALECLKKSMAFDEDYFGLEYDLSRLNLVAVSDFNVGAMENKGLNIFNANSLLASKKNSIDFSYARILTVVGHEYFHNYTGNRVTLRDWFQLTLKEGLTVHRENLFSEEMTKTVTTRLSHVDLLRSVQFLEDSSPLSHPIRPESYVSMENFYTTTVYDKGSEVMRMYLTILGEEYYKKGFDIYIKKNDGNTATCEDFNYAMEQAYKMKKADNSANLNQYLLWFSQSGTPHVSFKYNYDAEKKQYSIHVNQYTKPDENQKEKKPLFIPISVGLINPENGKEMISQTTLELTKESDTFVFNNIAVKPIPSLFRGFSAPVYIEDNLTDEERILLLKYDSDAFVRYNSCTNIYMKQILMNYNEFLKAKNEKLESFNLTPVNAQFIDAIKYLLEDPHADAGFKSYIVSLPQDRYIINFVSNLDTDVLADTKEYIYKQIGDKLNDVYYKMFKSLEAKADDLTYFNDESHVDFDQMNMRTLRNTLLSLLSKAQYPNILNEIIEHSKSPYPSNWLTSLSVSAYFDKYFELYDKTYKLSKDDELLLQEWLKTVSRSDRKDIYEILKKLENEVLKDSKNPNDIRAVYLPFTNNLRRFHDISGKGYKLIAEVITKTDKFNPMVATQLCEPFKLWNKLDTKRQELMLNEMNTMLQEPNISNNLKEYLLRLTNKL
row,Compound,inhibition
1,O=C1CCn2nc(-c3ccc(Cl)cc3)cc2N1,0.78% (inactive)
2,O=C(CCNS(=O)(=O)c1cccc2nsnc12)NCc1ccco1,3.34% (inactive)
3,O=C(NC1CCCCC1)NC1CC2CCC(C1)N2C(=S)NCc1ccco1 (stereo not drawn),19.9% (inactive)
4,Cc1cccc(NC(=O)N2CCC(c3nc4ccccc4o3)CC2)c1,10% (inactive)
5,Cc1nc2ccccc2c2oc(C(=O)N3CCN(C4CCCCC4)CC3)cc12,0.64% (inactive)
6,COc1ccccc1NC(=O)c1cc([N+](=O)[O-])ccc1NCCN1C(=O)CCC1=O,10.1% (inactive)
7,O=C(CSc1nnc(NCc2ccccc2)s1)NC1CCS(=O)(=O)C1 (stereo not drawn),-0.46% (inactive)
8,Cc1oc2cc(O)cc(O)c2c(=O)c1-c1ccc2c(c1)OCCCO2,-10.6% (inactive)
9,CC1=CSC2=NC(=O)/C(=C/c3cccc(OC(=O)c4ccco4)c3)C(=N)N12,8.4% (inactive)
10,CC(=O)N1CCN(C(C)=O)C1c1ccccc1,4.82% (inactive)
11,CCOC(=O)C1(CCOc2ccccc2)CCN(Cc2cnc(C)[nH]2)CC1,6.06% (inactive)
12,CC(NCC1(N2CCOCC2)CCCCC1)C(=O)Nc1ccc(Cl)cc1Cl (stereo not drawn),-2.83% (inactive)
13,CCOC(=O)Cn1nc(C)c(NC(=O)COc2ccccc2[N+](=O)[O-])c1C,0.47% (inactive)
14,COc1cc(/C=C2/C(=N)N3C=CSC3=NC2=O)ccc1OCCCOc1cc(C)ccc1C,-5.49% (inactive)
15,CC1CN(C(=O)c2cc(S(=O)(=O)N3CCCC3)c(Cl)cc2Cl)CC(C)O1 (stereo not drawn),-2.85% (inactive)
16,O=C(CS)Nc1ccc2ccccc2c1,6.21% (inactive)
17,Cn1c(=O)c2cc(S(=O)(=O)Nc3cc(C(=O)O)cc(C(=O)O)c3)ccc2n(C)c1=O,2.45% (inactive)
18,Cc1nc(N)nc(-c2ccccc2O)n1,7.96% (inactive)
19,COc1ccc(Br)cc1/C=N/NC(=O)C(c1ccncc1)N1CCOCC1 (stereo not drawn),-2.26% (inactive)
20,COc1ccc(-c2nnc(SCC(=O)Nc3cc(F)ccc3C)o2)cc1,-0.41% (inactive)
21,NS(=O)(=O)c1cccc(NC(=O)COC(=O)CC2CC3CCC2C3)c1 (stereo not drawn),-2.75% (inactive)
22,COc1ccc(CC(=O)N/N=C/c2ccc(-c3ccc(F)cc3)o2)cc1OC,6.71% (inactive)
23,Cc1ccc(S(=O)(=O)NC2=NCN(CCN3CCOCC3)CN2)cc1,2.01% (inactive)
24,Cc1cccc2cc(CN(CCN3CCOCC3)C(=O)NCc3ccccc3)c(=O)[nH]c12,11.1% (inactive)

row,Compound,inhibition
1,COc1ccc(C(=O)O/N=C(\N)Cc2ccc([N+](=O)[O-])cc2)c(OC)c1,5.06% (inactive)
2,CCc1nnc(NC(=O)CSc2nnc(CNc3cccc(C)c3)n2-c2ccccc2)s1,0.64% (inactive)
3,COc1cc(/C=C(\C#N)C(N)=O)ccc1OS(=O)(=O)c1ccc(C)cc1,12.9% (inactive)
4,COc1ccccc1NC(=O)CN1CCN(C(=O)c2ccco2)CC1,1.53% (inactive)
5,CN(C)c1ccc(/C=C2\C(=N)N3C(=NC2=O)Sc2cc(S(C)(=O)=O)ccc23)cc1,12.4% (inactive)
6,Cc1ccc(-c2ccc(=O)n(CC(=O)Nc3cccc(C(=O)N4CCN(C)CC4)c3)n2)cc1,6.7% (inactive)
7,CCN(Cc1ccncc1)C(=O)CCc1nnc(CCc2ccccc2OC)o1,-2.71% (inactive)
8,Cc1cc(NC(=O)CN2C(=O)NC(C)(c3ccc(OC(F)F)cc3)C2=O)no1 (stereo not drawn),7.82% (inactive)
9,Cc1ccc(S(=O)(=O)Nc2ccccn2)cc1[N+](=O)[O-],2.61% (inactive)
10,COc1ccc(S(=O)(=O)N(C)C)cc1NCC(=O)Nc1ccc(Br)cc1F,7.15% (inactive)
11,Cc1ccc(NS(=O)(=O)c2ccc(NS(=O)(=O)c3cccs3)cc2)cc1,-3.61% (inactive)
12,O=[N+]([O-])c1ccc(Cl)c(-c2ccc(/C=N/c3c(-c4ccco4)nc4ccccn34)o2)c1,6.65% (inactive)
13,COC(=O)c1c[nH]n2c(=O)c(Cl)c(C)nc12,0.19% (inactive)
14,CCc1cc(=O)oc2cc(C)c(CN3CCCCC3)c(O)c12,13.8% (inactive)
15,CCC(CC)C(=O)OCC(=O)Nc1ccc(S(=O)(=O)N2CCOCC2)cc1OC,-0.13% (inactive)
16,CCCCN(C)C1=Nc2cccc3cccc1c23,26.3% (active)
17,COc1cc2nc(C3CCC3)n(NC(=O)c3ccco3)c(=O)c2cc1OC,11.3% (inactive)
18,Cc1ccccc1CS(=O)(=O)Cc1ccc(C(=O)NCc2ccccn2)o1,11.9% (inactive)
19,COc1ccc(S(=O)(=O)Nc2nncs2)cc1,-0.42% (inactive)
20,Cc1cccc2cc(C(c3nnnn3CC3CCCO3)N3CCc4ccccc4C3)c(=O)[nH]c12 (stereo not drawn),12.2% (inactive)
21,CCCN(CCC)C(=O)CSc1nc2ccsc2c(=O)n1NC(=O)c1ccccc1,2.56% (inactive)
22,CC1=CC(c2ccccc2)n2nc(NS(=O)(=O)c3ccc(C)cc3)nc2N1 (stereo not drawn),9.04% (inactive)
23,Nc1nonc1-c1nc2ccccc2n1CC(=O)Nc1ccccc1,2.57% (inactive)
24,CC1CCCCN1S(=O)(=O)c1cnc(Cl)c(Br)c1 (stereo not drawn),-7.81% (inactive)

row,Compound,inhibition
1,Cc1ccc(N(CC(=O)NC(C)(C)C)C(=O)CS(=O)CC(=O)Nc2ccc3c(c2)OCO3)cc1 (stereo not drawn),8.92% (inactive)
2,COc1ccc(C2c3c(noc3C)CC(C)(O)C2C(C)=O)cc1 (stereo not drawn),0.23% (inactive)
3,CCOc1cc(/C=C2\SC(=O)N(CC(=O)Nc3ccccc3F)C2=O)cc([N+](=O)[O-])c1O,13.2% (inactive)
4,Cc1oc2c(C)c3oc(=O)c4c(c3cc2c1C)CCC4,9.19% (inactive)
5,Cc1ccnc2nc(C(=O)Nc3ccc(S(=O)(=O)N4CCCC4)cc3)nn12,-4.02% (inactive)
6,CC(C)(C)C(=O)Nc1ccc(S(=O)(=O)Nc2ccccn2)cc1,4.68% (inactive)
7,Cn1c(SCC(=O)N2CCOCC2)nnc1-c1cccc(NC(=O)c2ccccc2)c1,16.6% (inactive)
8,Cc1ccc2c(CN3C(=O)NC4(CCCCC4)C3=O)cc(=O)oc2c1C,8.97% (inactive)
9,CCOC(=O)N1CCN(c2cc(=O)n(-c3ccccc3Cl)c(=O)[nH]2)CC1,-0.91% (inactive)
10,Cc1cc2c(C)c(C)c(=O)[nH]c2cc1N,25.2% (active)
11,Nc1ccnn1Cc1ccc(Br)s1,14.7% (inactive)
12,COc1ccccc1N1CCN(C(c2ccc(N(C)C)cc2)c2nnnn2CCc2ccccc2)CC1 (stereo not drawn),-7.04% (inactive)
13,O=c1cc(/N=C/c2coc3cc(Br)ccc3c2=O)[nH]c(=S)[nH]1,18.8% (inactive)
14,CCC1CCCCN1CCCNC(=O)CC1Oc2ccccc2NC1=O (stereo not drawn),7.18% (inactive)
15,Cc1ccc(CN2C3CCCC2CC(NC(=O)c2ccc(C)cc2)C3)cc1 (stereo not drawn),-1.65% (inactive)
16,CCCc1c(O)nc(SCCN(CC)CC)n(C(=O)c2ccccc2)c1=O,6.49% (inactive)
17,O=C(COc1cccc2cccnc12)N/N=C/c1ccccc1O,-2.77% (inactive)
18,COC(=O)c1nc(N)sc1-c1ccc(Cl)cc1,7.93% (inactive)
19,COc1ccccc1-c1nn2c(C(F)(F)F)nnc2s1,4.63% (inactive)
20,Nc1nc(NC(=O)c2ccccc2Cl)nn1-c1ccccc1,-0.99% (inactive)
21,C/C(CC(=O)Nc1cccc(C(F)(F)F)c1)=N/NC(=O)C(=O)NCCO,8.99% (inactive)
22,O=C(NCc1cccs1)C1CCCN(S(=O)(=O)c2cccc3cccnc23)C1 (stereo not drawn),21.9% (inactive)
23,O=C(Nc1cccc(O)c1)c1ccccc1[N+](=O)[O-],-3.03% (inactive)
24,Cc1cc(C)cc(NC(=O)CCN2CC(C)OC(C)C2)c1 (stereo not drawn),0.2% (inactive)

row,Compound,inhibition
1,CN(C)CCNc1oc(/C=C/c2ccccc2)nc1C#N,20.7% (inactive)
2,CCOC(=O)C1(CC2CCCCO2)CCN(C(=O)Nc2ccccc2CC)CC1 (stereo not drawn),1.45% (inactive)
3,COc1cc(/C=C(\C#N)c2nc3ccccc3[nH]2)cc(OC)c1O,20.3% (inactive)
4,CCOc1c(OC(C)=O)ccc(/C=C2\N=C(SCC)SC2=O)c1[N+](=O)[O-],9.88% (inactive)
5,OC[C@H]1O[C@@H](n2cnc3c(Nc4ccccc4)ncnc32)[C@H](O)[C@@H]1O,0.67% (inactive)
6,O=C(/C=C/c1ccccc1Cl)N(Cc1ccccc1)C1CCS(=O)(=O)C1 (stereo not drawn),0.49% (inactive)
7,CC1CCN(CC(=O)Nc2cccc([N+](=O)[O-])c2)CC1,-0.43% (inactive)
8,CC(/C=C1\SC(=S)N(NC(=O)c2ccc(O)cc2)C1=O)=C\c1ccccc1,4.4% (inactive)
9,COc1ccc(/C=C/C(=O)c2ccccc2)c(OC)c1,10.2% (inactive)
10,O=C1c2oc3ccccc3c(=O)c2C(c2cccs2)N1CCCN1CCOCC1 (stereo not drawn),16.3% (inactive)
11,O=S(=O)(Nc1nccs1)c1cc(Cl)ccc1Cl,25.8% (active)
12,C/C(=N/NC(=O)CCc1c(C)n[nH]c1C)c1cccc([N+](=O)[O-])c1,0.36% (inactive)
13,COc1ccc([N+](=O)[O-])cc1N(CC(O)CN1CCCC1)S(=O)(=O)c1ccc(C)cc1 (stereo not drawn),2.31% (inactive)
14,Cn1nc(C(C)(C)C)cc1NC(=O)Nc1ccc(F)cc1F,6.33% (inactive)
15,O=C(O)COc1ccccc1/C=N/NC(=O)CSc1nnc(SCc2ccccc2)s1,14.1% (inactive)
16,COc1cc(/C=C2\SC(=S)N(NC(=O)c3cccnc3)C2=O)ccc1O,19.8% (inactive)
17,O=C(NC1CCN(C(=S)NCc2ccco2)CC1)C1CCCCC1,6.27% (inactive)
18,O=S(=O)(Nc1nc2ccc(S(=O)(=O)N3CCCCC3)cc2s1)c1ccccc1,23.2% (inactive)
19,CCOC(=O)NCc1cc(-c2nn(C)c(=O)c3ccccc23)ccc1C,-0.16% (inactive)
20,O=C(NN1CCOCC1)c1sc2cccc(F)c2c1Cl,4.71% (inactive)
21,COc1cc(/C=C/C(=O)O)cc(S(=O)(=O)N2CCc3ccccc32)c1OC,7.41% (inactive)
